Data: PubChem BioAssay (NCI)
The panel holds about 79,000 compounds, 15% with a hit somewhere; the sample as a whole holds those more often. Active and inactive are the calls of the source. Cut-off read from the data, not from the text of the source: active = growth inhibition above about 70%; inactive = the rest.

What was measured:
[1] = NCI Yeast Anticancer Drug Screen. Data for the mec2-1 strain (AID 157); settings: S. cerevisiae mec2-1 strain, active compounds read high
Procedure, shortened: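 Test agents were screened against the mec2-1 yeast strain, with defined DNA repair or cell cycle alteration. Growth was scored as inhibition against vehicle-only controls.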

[2] = NCI Yeast Anticancer Drug Screen. Data for the rad14 strain (AID 159);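 note: 0% = growth of vehicle-treated control cultures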; settings: S. cerevisiae rad14 strain growth inhibition, active compounds read high
Procedure, shortened: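 Vehicle-treated cultures served as the baseline for growth inhibition of a DNA repair-mutant yeast strain exposed to each compound.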

[3] = NCI Yeast Anticancer Drug Screen. Data for the sgs1 mgt1 strain (AID 161);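 note: 0% = growth of cultures given vehicle only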; settings: S. cerevisiae sgs1 mgt1 strain, active compounds read high
Procedure, shortened: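 Read-out: growth inhibition vs vehicle controls. Cells: mutant yeast strain deficient in DNA damage repair.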

[4] = NCI Yeast Anticancer Drug Screen. Data for the CLN2oe strain (AID 163);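 note: 0% = growth of vehicle-only control cultures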; settings: S. cerevisiae CLN2oe strain, active compounds read high
Procedure, shortened: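 Here, growth inhibition in a cell-cycle-altered yeast strain after compound exposure was quantified against vehicle control growth.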

[5] = NCI Yeast Anticancer Drug Screen. Data for the cln2 rad14 strain (AID 165);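 note: 0% = growth equal to vehicle treated cultures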; settings: S. cerevisiae cln2 rad14 strain, active compounds read high
Procedure, shortened: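 Growth of compound-exposed yeast (cln2 rad14 genotype) measured and expressed as inhibition relative to vehicle.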

[6] = NCI Yeast Anticancer Drug Screen. Data for the bub3 strain (AID 167); settings: S. cerevisiae bub3 mutant strain, active compounds read high
Procedure, shortened: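 Inhibition values come from growth of compound-treated mutant yeast normalised to vehicle-treated controls.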

[7] = NCI Yeast Anticancer Drug Screen. Data for the wt2 strain (AID 169);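 note: 0% = growth of vehicle-treated yeast cultures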; settings: S. cerevisiae wt2 strain growth inhibition, active compounds read high
Procedure, shortened: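 Genetically defined yeast strains from a DNA-repair/cell-cycle panel were used. Compound-exposed yeast growth was measured, and the inhibition was calculated relative to vehicle treatment.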

[8] = NCI Yeast Anticancer Drug Screen. Data for the mlh1 strain (AID 171);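 note: 0% = growth of vehicle-treated control cultures of the same strain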; settings: S. cerevisiae mlh1 strain growth inhibition, active compounds read high
Procedure, shortened: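 Here the genetically defined yeast mutant is grown with each compound, and the extent to which its growth falls below that of vehicle-exposed cells is reported.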

[9] = NCI Yeast Anticancer Drug Screen. Data for the sgs1 strain (AID 173);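 note: 0% = growth of vehicle-only control cultures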; settings: S. cerevisiae sgs1 mutant, active compounds read high
Procedure, shortened: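 Relative growth inhibition, referenced to vehicle, was determined in a yeast strain with a defined alteration affecting DNA damage repair or cell cycle control after compound exposure.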

[10] = NCI Yeast Anticancer Drug Screen. Data for the mlh1 rad18 strain (AID 175); settings: S. cerevisiae mlh1 rad18 strain growth inhibition, active compounds read high
Procedure, shortened: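 In this whole-cell yeast screen, a strain with altered DNA damage repair is challenged with compound, and its growth is measured against matched vehicle-treated controls.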

[11] = NCI Yeast Anticancer Drug Screen. Data for the rad18 strain (AID 177); settings: S. cerevisiae rad18 mutant growth inhibition, active compounds read high
Procedure, shortened: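 Screen uses a yeast strain with a defined lesion in DNA damage repair; compound effect is read as loss of growth compared to untreated vehicle cultures.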

[12] = NCI Yeast Anticancer Drug Screen. Data for the wt1 strain (AID 149);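 note: 0% = growth of vehicle-treated wt1 cultures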; settings: S. cerevisiae wt1 strain (SPY 50644) growth inhibition, active compounds read high
Procedure, shortened: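 Vehicle-normalised growth inhibition; strain wt1; compound exposure.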

[13] = NCI Yeast Anticancer Drug Screen. Data for the rad50EPP+ strain (AID 151);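 note: 0% = growth of vehicle-treated control cultures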; settings: S. cerevisiae rad50 mutant strain, active compounds read high
Procedure, shortened: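 One strain with a rad50 alteration (rad50EPP+) was compound-treated, its growth then compared to that of vehicle controls.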

[14] = NCI Yeast Anticancer Drug Screen. Data for the mgt1 strain (AID 153); settings: S. cerevisiae mgt1 mutant growth inhibition, active compounds read high
Procedure, shortened: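 After exposure of the mgt1 yeast mutant to compound, growth was measured and reported as inhibition compared with vehicle controls.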

[15] = NCI Yeast Anticancer Drug Screen. Data for the rad50 strain (AID 155);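 note: 0% = growth of vehicle-only cultures of the same strain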; settings: S. cerevisiae rad50 strain growth inhibition, active compounds read high
Procedure, shortened: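 A DNA repair-deficient yeast mutant serves as the test organism; compound-induced growth inhibition is calculated against vehicle-treated cells.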

[16] = at 5.0 µM (retest, dose inferred, filed as 0.5)
[17] = at 50.0 µM (retest, dose inferred, filed as 5.0)

Measured: growth inhibition

O=C(CSS(=O)(=O)O)c1ccccc1
active: [6]; [17] 76% | [10]; [17] 89% | [11]; at 33.0 µM 84% | [11]; at 100.0 µM 89%
inactive: [1]; at 100.0 µM 24% | [2]; at 1.2 µM 2% | [2]; at 3.7 µM 3% | [2]; at 11.0 µM 5% | [2]; at 33.0 µM 9% | [2]; at 100.0 µM 19% | [3]; [16] -9% | [3]; [17] 69% | [3]; at 50.0 µM 35.3% | [4]; at 1.2 µM -5% | [4]; at 3.7 µM -14% | [4]; at 11.0 µM -11% | [4]; at 33.0 µM 2% | [4]; at 100.0 µM 28% | [5]; [16] 6% | [5]; [17] 15% | [5]; at 50.0 µM 18.2% | [6]; at 1.2 µM 0% | [6]; at 3.7 µM -5% | [6]; [16] -17% | [6]; at 11.0 µM -1% | [6]; at 33.0 µM 18% | [6]; at 50.0 µM 34.5% | [6]; at 100.0 µM 47% | [7]; at 1.2 µM -2% | [7]; at 3.7 µM -1% | [7]; at 11.0 µM 1% | [7]; at 33.0 µM 6% | [7]; at 100.0 µM 15% | [8]; at 1.2 µM -4% | [8]; at 3.7 µM 1% | [8]; at 11.0 µM 3% | [8]; at 33.0 µM 12% | [8]; at 100.0 µM 24% | [9]; at 1.2 µM 0% | [9]; at 3.7 µM 2% | [9]; at 11.0 µM 13% | [9]; at 33.0 µM 29% | [9]; at 100.0 µM 51% | [10]; [16] 31% | [10]; at 50.0 µM 35% | [11]; at 1.2 µM 5% | [11]; at 3.7 µM 20% | [11]; at 11.0 µM 62%

O=CC(=C(I)I)c1ccccc1
inactive: [12]; at 1.2 µM 15% | [12]; at 3.7 µM 41% | [14]; at 1.2 µM 17% | [14]; at 3.7 µM 50% | [1]; at 1.2 µM 28% | [1]; at 3.7 µM 67% | [1]; [16] 33% | [2]; at 1.2 µM 20% | [2]; at 3.7 µM 38% | [3]; [16] 43% | [4]; at 1.2 µM -1% | [4]; at 3.7 µM -3% | [4]; at 11.0 µM 23% | [5]; [16] 2% | [6]; at 1.2 µM -6% | [6]; at 3.7 µM -4% | [6]; [16] -17% | [6]; at 11.0 µM 27% | [7]; at 1.2 µM 4% | [7]; at 3.7 µM 5% | [7]; at 11.0 µM 38% | [8]; at 1.2 µM 13% | [8]; at 3.7 µM 32% | [9]; at 1.2 µM 56% | [10]; [16] 18% | [11]; at 1.2 µM 50%
active: [12]; at 11.0 µM 88% | [12]; at 33.0 µM 99% | [12]; at 100.0 µM 90% | [13]; at 1.2 µM 91% | [13]; at 3.7 µM 96% | [13]; at 11.0 µM 97% | [13]; at 33.0 µM 98% | [13]; at 100.0 µM 99% | [14]; at 11.0 µM 98% | [14]; at 33.0 µM 99% | [14]; at 100.0 µM 93% | [15]; at 1.2 µM 93% | [15]; at 3.7 µM 95% | [15]; [16] 97% | [15]; at 11.0 µM 97% | [15]; at 33.0 µM 99% | [15]; [17] 100% | [15]; at 50.0 µM 85.7% | [15]; at 100.0 µM 97% | [1]; at 11.0 µM 99% | [1]; at 33.0 µM 99% | [1]; [17] 99% | [1]; at 50.0 µM 88.9% | [1]; at 100.0 µM 97% | [2]; at 11.0 µM 73% | [2]; at 33.0 µM 99% | [2]; at 100.0 µM 86% | [3]; [17] 99% | [3]; at 50.0 µM 90.8% | [4]; at 33.0 µM 98% | [4]; at 100.0 µM 98% | [5]; [17] 100% | [5]; at 50.0 µM 91.5% | [6]; at 33.0 µM 99% | [6]; [17] 100% | [6]; at 50.0 µM 92.2% | [6]; at 100.0 µM 99% | [7]; at 33.0 µM 99% | [7]; at 100.0 µM 99% | [8]; at 11.0 µM 81% | [8]; at 33.0 µM 97% | [8]; at 100.0 µM 85% | [9]; at 3.7 µM 79% | [9]; at 11.0 µM 99% | [9]; at 33.0 µM 99% | [9]; at 100.0 µM 99% | [10]; [17] 100% | [10]; at 50.0 µM 93.1% | [11]; at 3.7 µM 72% | [11]; at 11.0 µM 96% | [11]; at 33.0 µM 98% | [11]; at 100.0 µM 95%

Cc1cccc(N2CCN(C(=O)/C(=C/c3ccccc3)NC(=O)c3ccccc3)CC2)c1
active: [11]; at 100.0 µM 70%
inactive: [12]; at 1.2 µM -3% | [12]; at 3.7 µM -1% | [12]; at 11.0 µM -2% | [12]; at 33.0 µM 24% | [12]; at 100.0 µM 31% | [13]; at 1.2 µM 2% | [13]; at 3.7 µM 0% | [13]; at 11.0 µM 0% | [13]; at 33.0 µM 2% | [13]; at 100.0 µM -9% | [14]; at 1.2 µM -4% | [14]; at 3.7 µM -4% | [14]; at 11.0 µM 0% | [14]; at 33.0 µM 44% | [14]; at 100.0 µM 54% | [15]; at 1.2 µM -4% | [15]; at 3.7 µM -48% | [15]; [16] -1% | [15]; at 11.0 µM 29% | [15]; at 33.0 µM 59% | [15]; [17] 48% | [15]; at 50.0 µM 12.3% | [15]; at 100.0 µM 68% | [1]; at 1.2 µM -1% | [1]; at 3.7 µM 0% | [1]; [16] -3% | [1]; at 11.0 µM 8% | [1]; at 33.0 µM 36% | [1]; [17] -26% | [1]; at 50.0 µM 2.95% | [1]; at 100.0 µM 43% | [2]; at 1.2 µM -4% | [2]; at 3.7 µM -6% | [2]; at 11.0 µM 0% | [2]; at 33.0 µM 28% | [2]; at 100.0 µM 35% | [3]; [16] 0% | [3]; [17] 56% | [3]; at 50.0 µM -13.3% | [4]; at 1.2 µM -6% | [4]; at 3.7 µM -6% | [4]; at 11.0 µM 3% | [4]; at 33.0 µM 38% | [4]; at 100.0 µM 33% | [5]; [16] -5% | [5]; [17] 35% | [5]; at 50.0 µM -12.5% | [6]; at 1.2 µM -3% | [6]; at 3.7 µM -1% | [6]; [16] -41% | [6]; at 11.0 µM 5% | [6]; at 33.0 µM 41% | [6]; [17] 38% | [6]; at 50.0 µM 10.1% | [6]; at 100.0 µM 38% | [7]; at 1.2 µM -2% | [7]; at 3.7 µM 6% | [7]; at 11.0 µM 1% | [7]; at 33.0 µM 38% | [7]; at 100.0 µM 46% | [8]; at 1.2 µM -1% | [8]; at 3.7 µM -2% | [8]; at 11.0 µM 4% | [8]; at 33.0 µM 41% | [8]; at 100.0 µM 48% | [9]; at 1.2 µM -2% | [9]; at 3.7 µM 2% | [9]; at 11.0 µM 16% | [9]; at 33.0 µM 53% | [9]; at 100.0 µM 59% | [10]; [16] 1% | [10]; [17] 64% | [10]; at 50.0 µM 25.9% | [11]; at 1.2 µM -2% | [11]; at 3.7 µM 0% | [11]; at 11.0 µM 5% | [11]; at 33.0 µM 51%
